Assay results from PubChem BioAssay AID623911 (Vanderbilt High Throughput Screening Facility, 2012).
Out of some 2,100 compounds screened, about 770 (37%) were called active.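 The calls were made as follows: active = by-eye trace score of 1 for enhancers or -1 for inhibitors, so actives lie on both sides (some results past the limit were not filed as active); inactive = score 0, or 3 fluorescent, or 4 baseline rise.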 Some of the results follow.

These molecules were tested against G protein-activated inward rectifier potassium channel 2 (Homo sapiens) + G protein-activated inward rectifier potassium channel 1 (Homo sapiens) (UniProt P48051+P48549) (assay: GIRK1/2 thallium flux modulators, retest, confirmation, cell-based, HEK293 rmGlu8/hGIRK1/2, FluoZin-2 (AID 623911)). Settings: HEK293 rmGlu8/hGIRK1/2, thallium flux FluoZin-2; actives lie on both sides; glutamate co-added at its EC20 level.
Chain of G protein-activated inward rectifier potassium channel 2 (Homo sapiens) + G protein-activated inward rectifier potassium channel 1 (Homo sapiens) (P48051 whole entry, looked up): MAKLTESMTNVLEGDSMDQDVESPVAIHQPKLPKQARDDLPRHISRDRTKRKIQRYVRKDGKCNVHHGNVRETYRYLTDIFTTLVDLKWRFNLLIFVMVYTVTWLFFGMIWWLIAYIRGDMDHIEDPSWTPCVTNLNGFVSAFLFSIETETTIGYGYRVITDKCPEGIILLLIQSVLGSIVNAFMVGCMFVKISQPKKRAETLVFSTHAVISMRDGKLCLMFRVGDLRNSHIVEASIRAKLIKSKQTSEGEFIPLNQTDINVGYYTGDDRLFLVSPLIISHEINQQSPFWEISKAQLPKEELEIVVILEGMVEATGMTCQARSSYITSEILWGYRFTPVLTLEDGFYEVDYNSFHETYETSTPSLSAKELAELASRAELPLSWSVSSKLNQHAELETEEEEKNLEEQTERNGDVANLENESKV
Chain of G protein-activated inward rectifier potassium channel 2 (Homo sapiens) + G protein-activated inward rectifier potassium channel 1 (Homo sapiens) (P48549 whole entry, looked up): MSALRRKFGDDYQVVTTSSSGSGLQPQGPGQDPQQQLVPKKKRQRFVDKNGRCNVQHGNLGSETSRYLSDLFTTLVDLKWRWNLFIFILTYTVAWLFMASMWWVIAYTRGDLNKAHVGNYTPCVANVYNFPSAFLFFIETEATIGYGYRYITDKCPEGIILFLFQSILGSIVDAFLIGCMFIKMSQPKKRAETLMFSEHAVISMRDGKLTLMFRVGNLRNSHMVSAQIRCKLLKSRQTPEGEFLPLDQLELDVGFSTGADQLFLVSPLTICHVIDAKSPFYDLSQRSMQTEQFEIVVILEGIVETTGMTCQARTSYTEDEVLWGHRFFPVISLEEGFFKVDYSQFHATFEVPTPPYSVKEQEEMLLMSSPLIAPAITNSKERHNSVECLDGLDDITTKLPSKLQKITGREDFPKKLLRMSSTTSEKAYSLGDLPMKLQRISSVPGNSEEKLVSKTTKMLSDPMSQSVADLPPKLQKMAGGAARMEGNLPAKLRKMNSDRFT

Manual score, active:
Fc1ccc(NC(=S)Nc2ccccc2OC(F)F)cc1Cl 1, CCCn1cc(NC(=O)c2cc(-c3ccccc3)on2)cn1 1, CC1CCCC(NC(=S)Nc2ccc(SC(F)F)cc2)C1C (stereo not given) 1, CCc1cc(-c2n[nH]c(C)c2-c2nc3ccccc3n2C)c(O)c(CN2CCN(C)CC2)c1O -1, COc1ccc(C(=O)NC(=S)N2CCC(C)CC2)cc1 1, CCCCOc1cccc(OCCCC)c1C(=O)Nc1cc(C)on1 -1, O=C(Nc1ncc(Br)s1)C(Cc1ccccc1)n1cccc1 (stereo not given) 1, CCn1c(SCC(=O)NC(=O)NCc2ccco2)nc2sc(C)c(C)c2c1=O 1, CSCSC1=C(C#N)C(c2ccccc2Cl)C(C(C)=O)=C(C)N1 (stereo not given) -1, COC(=O)c1c(NS(=O)(=O)c2cccs2)sc2c1CCCC2 1, COC(=O)C(NC(=O)COc1ccccc1)(Nc1nc2c(s1)CCCC2)C(F)(F)F (stereo not given) -1, O=C(NC(=S)N1CCN(c2ccc(C(F)(F)F)cc2[N+](=O)[O-])CC1)c1cccs1 1

Manual score, inactive:
Cc1ccccc1Cn1c(-c2cncs2)nc2ccccc21 0, CC(=O)CN1Cc2ccccc2/C1=N\C(=O)Nc1ccccc1 0, CC1CCc2c(sc(NS(=O)(=O)c3ccccc3)c2C(=O)OC(C)C)C1 (stereo not given) 0, CCOC(=O)N1CCN(C(=O)CSc2ncnc3ccccc23)CC1 0, Clc1ccc(Cl)c(OCc2cc(-c3ccccc3Cl)on2)c1 0, Nc1c(C(O)(C(F)(F)F)C(F)(F)F)ccc2ccccc12 0, O=C(NN=C1c2ccccc2-c2ccccc21)c1ccccc1Br 0, O=C(NC(=S)NC1CCCCCC1)c1cncc(Br)c1 0, O=C(NC(=S)Nc1nc2ccccc2s1)c1cccs1 0.5, Cc1ccc(C)c(NC(=S)N=Nc2c(O)n(C)c3ccc(S(=O)(=O)N4CCOCC4)cc23)c1 0, CCOc1ccc(-n2c(SCc3nc(-c4cccs4)no3)nnc2-c2ccncc2)cc1 0, Cc1ccc(-c2cn(-c3ccccc3)c(SCC(=O)NC3CCS(=O)(=O)C3)n2)cc1C (stereo not given) 0, O=C1CN(C(=O)CSc2nc3ccccc3c(=O)n2Cc2ccc(F)cc2)c2ccccc2N1 0.5, COc1ccccc1NC(=O)c1ccc(S(=O)(=O)N2CCCC2)cc1 0, CC(CCc1ccccc1)NC(=O)N1CCOCC1 (stereo not given) 0, COc1ccc(N(CC(=O)NC2CCCC2)C(=O)Cn2nnc(-c3ccc(C)cc3)n2)cc1 0, C/C(=N\NC(=S)NCCc1ccccc1)c1ccc(C)cc1 0, O=c1c2c(nc3c(-c4ccc(Cl)cc4)c[nH]n13)CCCC2 0
